# Compound activity: PubChem BioAssay, National Center for Advancing Translational Sciences (NCATS)
# TDP43 rescue – TDP-43 toxicity inhibition in yeast | TDP-43 expressing yeast growth rescue, BacTiter-Glo, 24 h | Potency, µM (titrated, usually from 46.1 µM), for the others: at the top dose growth rescue (activation), hits mostly activators | 410,000 compounds, 1.8% hits; further: % of control where 0% means no effect; nearly all actives have a fitted effect of over 50% in size
#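 Readout is BacTiter-Glo luminescence of cell growth, so inhibitors register as activators. TDP-43-expressing yeast at OD600=0.02 in galactose medium, after raffinose pregrowth to mid-log, were incubated with compound for 24 hr at 30 deg C.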
# FUS suppressor – FUS proteinopathy suppression in yeast; S. cerevisiae FUS-expressing, growth rescue, OD600, 24 h; Potency, µM (series often up to 76.6 µM), usual class: activators; 390,000 compounds, 0.24% hits; AID 1347120;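 further: plate controls were DMSO vehicle for no effect and reference control for full effect; nearly all actives have a fitted effect of over 55% in size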
#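 Quantitative HTS measuring growth restoration of FUS-toxic yeast. Galactose-induced cells (OD 0.005) were exposed 24hr at 30C to compounds at several concentrations, then absorbance at 600 nm was recorded.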
# Mito fusion yeast – inhibitors of mitochondrial division or activators of mitochondrial fusion; S. cerevisiae fusion-defective mutant growth rescue, CellTiterGlo 48 h; Potency, µM (titrated, usually from 46.1 µM), for the others: top-dose growth rescue (activation), hits mostly activators; 320,000 compounds, 0.23% hits; further: % of control where 0% means no effect; nearly all actives have a fitted effect of over 45% in size
#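 Luminescent cell viability in 1536-well qHTS format served as the measure of rescued growth in ts fusion-mutant S. cerevisiae cultured on non-fermentable YPEG for 48 hours at 37C.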
# Abeta rescue – A-beta toxicity reversal in yeast. 410,000 compounds, 0.063% hits. AID 1347071. Potency, µM (highest dose often 46.1 µM), most hits filed as activators. yeast expressing A-beta42, growth rescue, OD600, 48 h; response scale: 0% DMSO, 100% iron-clioquinol control; further: nearly all actives have a fitted effect of over 55% in size
#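 Growth rescue measured by 600 nm absorbance after 48 h yeast culture at 30 C with compound. Values normalized between DMSO and an equimolar ferric chloride plus clioquinol control.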
# aSyn yeast inh – rescues yeast growth from alpha-synuclein toxicity. Yeast expressing alpha-synuclein, growth rescue, BacTiter-Glo, 24 h. Potency, µM (doses to about 46.1 µM), for inactives: at the highest dose growth rescue (activation), hits mostly activators. 370,000 compounds, 0.14% hits. AID 652106; further: % of control where 0% means no effect; nearly all actives have a fitted effect of over 65% in size
#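 Screening used galactose-induced yeast with toxic alpha-synuclein levels, exposed to compound for 24 hr at 30 deg C. Cell growth, read with BacTiter-Glo luminescence, gave the measured signal.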
# * marks the source's active call; other numbers are inactive results; i = inactive; ? = inconclusive; / = no result shown; [ ] = remark or other dose. A selection: hits, their analogues and other compounds. The true share with any hit is near 2.2%. The call rests on the fitted dose curve; in most records, active means well fitted curve in the direction sought with a large enough effect; inconclusive means small, poorly fitted or top-dose-only effect, or another doubt; inactive means no such curve, though single readings can be large; an effect the other way counts as inactive or inconclusive. Potency means the concentration at half of the fitted maximal effect.
SMILES,TDP43 rescue,FUS suppressor,Mito fusion yeast,Abeta rescue,aSyn yeast inh
CN(C)S(=O)(=O)c1ccc(Nc2ccc(-c3ccc4c(c3)OCCO4)nn2)cc1,-6.3%,i,-2.4%,i,-0.7%
COC(=O)c1c(C)[nH]c(C(=O)OCC(=O)c2ccc(C)s2)c1C,-3.4%,i,/,i,1.2%
CCOc1ccc(Cl)cc1-c1cc(C(=O)NCc2ccccc2)[nH]n1,?,?,/,i,27.1%
COc1cc(/C=N/NC(=O)C23CC4CC(CC(C4)C2)C3)cc(Br)c1O,1.7%,i,3.1%,i,-0.8%
CC(=O)Nc1cccc(C(=O)OCC(=O)c2ccc(S(=O)(=O)N3CCCCC3)cc2)c1,15.7%,i,-4.6%,i,-8.2%
O=C(Nc1nc(-c2ccc(Cl)cc2Cl)cs1)C1CCCO1 (stereo not given),12.6µM*,i,27.4%,i,-6.7%
OCc1cccc(-c2cnc3c(Nc4cccc(OC(F)(F)C(F)F)c4)nccn23)c1,20µM*,?,/,i,-7.3%
Clc1ncccc1OCc1ccccc1,12.6µM*,i,/,i,3.1%
Cc1ccc(S(=O)(=O)Nc2c(C)nn(C)c2C)c(C)c1,-22.4%,i,0.9%,i,0.4%
CC1Cn2c(C(=O)NCCc3ccc(Cl)cc3)cc3cccc(c32)S1 (stereo not given),8.4%,i,/,i,/
CCOC(=O)c1cnc2ccc(OCC)cc2c1N1CCN(c2ccccc2F)CC1,15.8µM*,?,/,i,/
CCOC(=O)c1ccc(Oc2nc(NC(C)(C)C)nc(N(C)C)n2)cc1,22.4µM*,i,17.7%,i,-14.7%
C=CCNC(=O)CN1N=C(c2ccc(C)cc2)CCC1=O,18.1%,i,10.0%,i,-5.8%
Cc1ccc(CC(=O)NCc2nc(-c3ccccc3)no2)cc1,12.6µM*,i,/,i,/
CCOC(=O)c1c(NC(=O)CSc2nnc(C)s2)sc2c1CCN(C)C2,-2.2%,25.1µM*,6.5%,i,-5.3%
CCOc1ccc(Cl)cc1-c1cc(C(=O)NCc2ccccc2OC)[nH]n1,17.8µM*,?,/,i,?
CCOC(=O)N1CCN(c2nc(-c3ccc(F)cc3)cs2)CC1,20µM*,i,-1.2%,i,-17.4%
Cc1ccc(S(=O)(=O)Nc2ccc3c(c2)C(=O)N([C@@H](C)CO)C[C@@H](C)[C@@H](CN(C)C(=O)NC2CCCCC2)OCCCC[C@H](C)O3)cc1,-7.4%,i,/,i,1.1%
CCN(CC)C(=O)C1CCN(S(=O)(=O)c2c(C)noc2/C=C/c2cccc(C)c2)CC1,0.0%,20µM*,-7.2%,i,0.9%
COc1ccc(-c2nnc(C3CCN(S(=O)(=O)c4cccc(Cl)c4)CC3)o2)cc1,24.2%,i,/,i,/
NC(=O)c1cc(Cc2ccccc2)sc1NC(=O)c1ccco1,?,i,15.8µM*,i,-16.5%
S=C(NCc1ccc(Cl)cc1)Nc1ccccc1,?,i,-5.2%,12.6µM*,8.8%
O=c1oc2ccccc2c2oc3cc(O)c(O)cc3c12,-15.7%,8.91µM*,4.4%,i,2.3%
O=C(CN1CCc2ccccc2C1)Nc1ccccc1F,-5.8%,i,2.9%,i,-2.8%
O=C(CCl)N(Cc1ccccc1)c1ccccc1,20µM*,i,0.1%,i,-13.3%
SMILES,TDP43 rescue,FUS suppressor,Mito fusion yeast,Abeta rescue,aSyn yeast inh
Nc1cc2c(cc1Cl)-c1ccccc1C2,12.6µM*,/,/,i,15.7%
COc1ccccc1/C=C/c1nc(S(=O)(=O)c2ccccc2)c(N2CCC(C(N)=O)CC2)o1,-23.8%,i,35.5µM*,i,-1.3%
CC(=O)Nc1ccc(C(=O)CCl)cc1,10µM*,i,?,i,-23.3%
Cc1ccc([N+](=O)[O-])cc1S(=O)(=O)N(C(=O)c1ccncc1)c1ccc2oc3c(c2c1)CCCC3,-15.8%,/,12.6µM*,i,21.6%
Cc1ccc2nc(-c3ccc(Cl)cc3)c(Cc3ccccc3C(F)(F)F)n2c1,?,i,/,i,14.2%
CC(=O)N1CCCN(C(=O)CN2C(=O)CC(C)(C)S(=O)(=O)c3ccccc32)CC1,/,i,/,/,/
